# Reference: article PMC4336329 (PLoS ONE, 2015)
# Screen size: about 310,000 compounds; about 14,000 (4.5%) showed an effect of 50% or more. The effect is printed as a negative number. This excerpt belongs to a sample that is enriched for strong results.
# Biological target: human ether-à-go-go-related gene (hERG) potassium channel (human, UniProt Q12809)
# Assay: primary screen, population patch clamp on CHO cells stably expressing hERG; higher = less effect of the substance
# 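Further: peak tail current of the secondary pulse compared with the same well before compound.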
# Sequence of human ether-à-go-go-related gene (hERG) potassium channel (Q12809 whole entry, looked up): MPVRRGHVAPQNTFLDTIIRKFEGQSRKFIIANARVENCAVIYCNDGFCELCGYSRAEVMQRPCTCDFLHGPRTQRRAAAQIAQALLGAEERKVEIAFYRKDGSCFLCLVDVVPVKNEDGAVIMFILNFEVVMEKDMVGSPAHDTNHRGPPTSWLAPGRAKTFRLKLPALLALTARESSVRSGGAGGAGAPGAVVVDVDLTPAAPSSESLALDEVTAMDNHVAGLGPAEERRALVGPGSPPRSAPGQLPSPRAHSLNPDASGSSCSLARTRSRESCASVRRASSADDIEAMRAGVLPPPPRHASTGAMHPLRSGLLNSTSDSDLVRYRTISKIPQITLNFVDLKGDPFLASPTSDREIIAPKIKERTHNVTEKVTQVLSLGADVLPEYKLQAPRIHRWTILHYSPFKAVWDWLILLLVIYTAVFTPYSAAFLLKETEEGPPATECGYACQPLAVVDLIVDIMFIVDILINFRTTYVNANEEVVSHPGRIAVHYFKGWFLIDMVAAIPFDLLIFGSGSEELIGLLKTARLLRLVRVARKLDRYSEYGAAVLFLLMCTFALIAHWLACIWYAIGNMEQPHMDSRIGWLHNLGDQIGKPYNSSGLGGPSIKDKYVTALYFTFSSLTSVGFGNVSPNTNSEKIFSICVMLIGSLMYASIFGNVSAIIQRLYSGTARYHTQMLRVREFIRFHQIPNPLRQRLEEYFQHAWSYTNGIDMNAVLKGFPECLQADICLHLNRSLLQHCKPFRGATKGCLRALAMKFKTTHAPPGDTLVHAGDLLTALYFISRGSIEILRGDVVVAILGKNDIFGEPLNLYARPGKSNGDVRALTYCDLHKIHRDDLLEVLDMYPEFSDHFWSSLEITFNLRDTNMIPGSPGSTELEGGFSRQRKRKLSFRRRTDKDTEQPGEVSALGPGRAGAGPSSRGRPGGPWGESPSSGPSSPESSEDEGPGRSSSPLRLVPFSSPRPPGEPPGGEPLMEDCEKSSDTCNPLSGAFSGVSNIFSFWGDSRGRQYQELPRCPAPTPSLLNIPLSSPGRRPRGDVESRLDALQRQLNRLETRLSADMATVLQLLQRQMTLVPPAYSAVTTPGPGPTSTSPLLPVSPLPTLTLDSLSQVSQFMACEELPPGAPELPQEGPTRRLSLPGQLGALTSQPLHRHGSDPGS
row,Structure (SMILES),"hERG current change (%, negative = inhibition) at 10uM"
1,COC(=O)c1ccccc1NC(=O)c1nc2nc(C)cc(C(F)F)n2n1,-5.65%
2,COc1ccc(CCC(=O)Nc2cc(Cl)ccc2N2CCN(C)CC2)cc1,-50.1%
3,COc1ccc(CNCCNC(=O)c2nonc2N)cc1OC.Cl,-24.8%
4,Cn1c(N2CCCC2)nc2c1c(=O)n(Cc1cccc(F)c1)c(=O)n2C,-19.6%
5,Cc1ccc(NN2C(=O)C=C(c3ccc(Cl)cc3)C2=O)cc1,13.9%
6,Cc1ccc(C)c(N2CCN(CCCNC(=O)Cn3cccc3C(=O)c3ccccc3)CC2)c1,-87.2%
7,Nc1c2c(nc3ccccc13)CCN(Cc1ccccc1)C2,-56.1%
8,COc1cccc(CNC(=O)c2ccccc2SCC(=O)N2CCCC2)c1,-22.7%
9,O=C(O)/C(=C\c1ccccc1)c1ccccc1,-0.424%
10,Cc1nnc(SCCN2CCOCC2)n1-c1cccc(Cl)c1.O=C(O)C(=O)O,-4.95%
11,CCSc1nnc(-c2cccc(S(=O)(=O)N(CC)CC)c2)n1Cc1ccccc1,-62.6%
12,O=c1c(Cc2ccc(Cl)cc2Cl)c(O)ccn1CC(F)(F)F,12.7%
13,Cc1oc2c(c1C(=O)N1CCOCC1)C(=O)c1ccccc1C2=O,5.25%
14,Cc1ccc2nc(SCC(=O)N3CCN(c4ccccc4)CC3)[nH]c2c1,1.42%
15,O=C(NNC1CC(=O)N(c2ccc3c(c2)OCCO3)C1=O)c1ccc(Cl)cc1 (centres unmarked),10.1%
16,C=CCc1cc(OC)ccc1OCCN(C)Cc1ccccc1.O=C(O)C(=O)O,-16.6%
17,C[C@@H]1CN=C2N(CCNC(=O)CCC3CCCCC3)[C@H](Cc3ccc(O)cc3)CN21,-0.311%
18,NC(=O)CC(NC(=O)Cc1ccc(Br)cc1)c1ccc(NC2CCN(Cc3ccccc3)CC2)c([N+](=O)[O-])c1 (centres unmarked),-45.8%
19,S=C(NCc1ccco1)Nc1ccccc1Cl,-52%
20,CCN(C(=O)CSc1nc2ccccc2n1CC)C1CCS(=O)(=O)C1 (centres unmarked),0.264%
21,Cc1cccc(NC2=C(NC(=O)c3ccccc3)C(=O)c3ccccc3C2=O)c1,-19.4%
22,O=C(CCCNC(=O)/C(=C/c1ccccc1F)NC(=O)c1ccccc1)OCc1ccccc1,-5.02%
23,CCN1CCN(c2ccc(S(=O)(=O)N3CCOCC3)cc2NC(=O)c2ccc(Cl)s2)CC1,-57.1%
24,CC(=O)NC(=O)NC1CSCC1OC(C)=O (centres unmarked),15.8%
25,CCCN(C(=O)CSc1nc2ccccc2n1CC)C1CCS(=O)(=O)C1 (centres unmarked),2.29%
26,Cc1cccc(-c2ccc3ncnc(NCc4cccnc4)c3c2)c1,-70.5%
27,CN1CCc2c(n(CC(O)CN3CCN(CCO)CC3)c3ccccc23)C1=O.Cl (centres unmarked),2.24%

row,Structure (SMILES),"hERG current change (%, negative = inhibition) at 10uM"
1,CC(=O)NC(Cc1cccc(F)c1)C(=O)NC1CCN(c2nnnn2-c2ccccc2)CC1 (centres unmarked),-5.71%
2,CCCCCC(=O)N1CCN(CCN=CC2=C(O)CC(c3ccco3)CC2=O)CC1 (centres unmarked),-76.2%
3,CN1CCN(c2ccccc2NC(=O)COc2ccc(Br)cc2)CC1,-58%
4,Cc1nn(C(=O)c2cccnc2)c(C)c1C,0.855%
5,CN(C)CCCNc1cc(-c2ccccc2)nc2cc(-c3cccc(F)c3)nn12,-15.9%
6,Cc1c(NC(=O)COC(=O)C23CC4CC(CC(O)(C4)C2)C3)c(=O)n(-c2ccccc2)n1C,10.1%
7,CNCCCOc1ccc(C)cc1Br.O=C(O)C(=O)O,-10.9%
8,CC1CC(C)CN(CCCNC(=O)c2cc3c(s2)-c2ccccc2OC3)C1 (centres unmarked),-70.2%
9,Cc1c(N(C)C)nc2ccccc2c1N.O=C(O)C(=O)O,-46.5%
10,COc1ccc(N(C(=O)c2cccnc2)S(=O)(=O)c2ccc3c4c(cccc24)C(=O)N3C)cc1,17.7%
11,C=CCn1cnc2c(c1=O)c1nc3ccccc3nc1n2/N=C/c1cc(OC)c(OC)c(OC)c1,-22.1%
12,COc1ccc(CCNC(=O)c2cnccn2)cc1,10.8%
13,Cc1cc(C)c2c(=O)[nH]n(C3CC(C)N(C)CC3C)c2n1 (centres unmarked),4.5%
14,CCOc1ccccc1NC(=O)c1ccc2c(=O)n3c(nc2c1)CCCCC3,-58.6%
15,O=S(=O)(Nc1cccnc1)c1cc(Cl)ccc1Cl,9.51%
16,Cc1ccc(OCC(=O)c2ccc3c(c2)CCCC3)cc1C,4.7%
17,CCN(c1cccc(C)c1)S(=O)(=O)c1c(C)[nH]c(C)c1C(=O)N1CCCCC1,5.45%
18,O=C(Nc1ccccc1)Nc1nc(-c2ccc(F)c(F)c2)cs1,16.3%
19,Cc1cc(N2CCN(S(=O)(=O)Cc3ccccc3)CC2)n2ncnc2n1,-46.1%
20,COc1ccc(C(CC(=O)Nc2cc(OC)cc(OC)c2)n2cccc2)cc1 (centres unmarked),2.58%
21,N/C(=N\S(=O)(=O)c1ccccc1)c1ccc([N+](=O)[O-])cc1,-30%
22,CCCc1cc(=O)c2c(O)cccc2o1,5.41%
23,CCOC(=O)C1(Cc2ccc(Cl)cc2)CCN(C(=O)C2CCCO2)CC1 (centres unmarked),-33.2%
24,CCOc1ccc(/C=C2/Sc3ccc(C(=O)N4CCN(C(=O)c5ccco5)CC4)cc3N(C)C2=O)cc1OC,-53.9%
25,COc1cc(S(=O)(=O)N(Cc2ccccc2)Cc2ccccn2)ccc1-n1cnnn1,2.81%
26,COc1ccc2c(CCNC(=O)c3ccco3)c[nH]c2c1,-1.53%
